An excerpt weighted towards active compounds, which were near 12% of everything screened.
BAZ2B inh – qHTS Assay for Inhibitors of BAZ2B. AlphaScreen BAZ2B-H3K14Ac peptide displacement. Potency, µM (highest dose often 114 µM), inactives show at the highest dose activity change, negative = inhibition, most hits filed as inhibitors. 360,000 compounds, 4.4% hits. AID 504333, 2011; also: % is scaled to controls: 0 for no effect and ±100 for the full control effect; nearly all actives have a fitted effect of over 60% in size
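Compounds, titrated to a top concentration of 110 uM, were incubated 30 min at room temperature with preformed BAZ2B/acetyl-K14 H3 peptide complex (50 nM each). Proximity signal was measured by AlphaScreen after 20 min with beads.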
Sfp PPTase inh – qHTS Assay for Inhibitors of Bacillus subtilis Sfp phosphopantetheinyl transferase (PPTase). Biochemical Sfp PPTase activity, qHTS. Potency, µM, inactives show largest response in the series, negative = inhibition, most hits filed as inhibitors. 310,000 compounds, 3.5% hits;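 also: the enzyme is Sfp with the accession as filed and its product quenches rhodamine fluorescence; 0% = enzyme reaction without inhibitor and -100% = no enzyme wells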
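Step 1, compound plus 15 nM Sfp-PPTase, 15 min, room temperature. Step 2, add rhodamine-CoA (5 uM) and BHQ-2-YbbR (12.5 uM). Step 3, read 525/598 nm fluorescence at 0 and 30 min.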
JMJD2A Tudor inh – qHTS Assay for Inhibitors of JMJD2A-Tudor Domain; AlphaScreen JMJD2A-Tudor / H3K4me3 peptide binding; Potency, µM (top dose mostly 114 µM), inactives show at the highest dose activity change, negative = inhibition, most hits filed as inhibitors; 390,000 compounds, 4.4% hits; also: % is scaled to controls: 0 for no effect and ±100 for the full control effect; nearly all actives have a fitted effect of over 50% in size
HP1b chromo inh – HTS for Inhibitors of HP1-beta Chromodomain Interactions with Methylated Histone Tails | AID 540317, 2011 | Potency, µM (series often up to 114 µM), for the others: top-dose activity change, negative = inhibition, actives largely listed as inhibitors | AlphaScreen HP1-beta / biotin-H3K9me3 peptide binding | 390,000 compounds, 0.56% hits; also: nearly all actives have a fitted effect of over 70% in size
Target sequence (P83916 whole entry, looked up): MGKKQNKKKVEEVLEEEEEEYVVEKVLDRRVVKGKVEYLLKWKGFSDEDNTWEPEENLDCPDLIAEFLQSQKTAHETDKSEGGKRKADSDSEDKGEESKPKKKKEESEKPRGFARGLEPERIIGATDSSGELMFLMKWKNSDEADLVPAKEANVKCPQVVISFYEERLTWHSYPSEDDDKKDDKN
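Compound inhibition of the preformed complex between 50 nM HP1-beta and 50 nM biotinylated H3K9me3 peptide was read by AlphaScreen. Buffer was PBS pH 7.4 with 0.01% Tween-20. Incubations ran 30 min at room temperature, with 10 ug/mL donor/acceptor beads.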
L3MBTL1 block – qHTS Assay for the Inhibitors of L3MBTL1; 230,000 compounds, 0.66% hits; Potency, µM (top dose mostly 57.1 µM), without a hit: at the highest dose activity, negative = inhibition, usual class: inhibitors; AID 485360, 2010; AlphaScreen L3MBTL1–H3K9me1 peptide binding; Lethal(3)malignant brain tumor-like protein 1 (Homo sapiens), Q9Y468; also: % is scaled to controls: 0 for no effect and ±100 for the full control effect; nearly all actives have a fitted effect of over 60% in size
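AlphaScreen assay: L3MBTL1 (50 nM final) was preincubated 30 min at room temperature with biotinylated H3(1-15)K9me1 peptide (75 nM final), then 30 min with library compounds; streptavidin donor and nickel chelate acceptor beads (10 ug/mL final) added, 30 min dark.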
G9a inh – qHTS Assay for Inhibitors of Histone Lysine Methyltransferase G9a. Histone-lysine N-methyltransferase EHMT2 (Homo sapiens), Q96KQ7. G9a H3K9 monomethylation, AlphaScreen, 2 h. Potency, µM (series often up to 102 µM), inactives show top-dose activity, negative = inhibition, usual class: inhibitors. 350,000 compounds, 8.8% hits. AID 504332, 2011; also: % is scaled to controls: 0 for no effect and ±100 for the full control effect; nearly all actives have a fitted effect of over 75% in size
Target sequence (Q96KQ7 913-1193 limits assumed): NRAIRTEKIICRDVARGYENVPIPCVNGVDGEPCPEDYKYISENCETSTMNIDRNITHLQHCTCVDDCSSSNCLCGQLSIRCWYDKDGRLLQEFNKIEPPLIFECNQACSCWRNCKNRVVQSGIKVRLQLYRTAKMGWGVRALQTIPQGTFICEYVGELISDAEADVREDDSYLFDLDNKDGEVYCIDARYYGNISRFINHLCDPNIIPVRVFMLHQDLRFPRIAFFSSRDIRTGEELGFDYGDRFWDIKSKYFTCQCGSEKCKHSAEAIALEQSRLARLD
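Using a bead-based AlphaScreen, monomethylated H3K9 product from 2 h room-temperature reactions (G9a 20 nM, peptide 500 nM, SAM 20 uM) was detected with 0.5 ug/mL rabbit anti-H3K9me1 antibody.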
An asterisk follows results filed as active; ? = inconclusive; · = no result given; ! = not confirmed by another sample; [ ] = another dose, or the depositor's remark. Calls follow the shape of the dose curve; as a rule, active = well fitted curve in the direction sought with a large enough effect; inconclusive = small, poorly fitted or top-dose-only effect, or another doubt; inactive = no such curve, though single readings can be large; an effect the other way counts as inactive or inconclusive. Potency is read from the fitted curve at half-maximal effect.

SMILES | BAZ2B inh | Sfp PPTase inh | JMJD2A Tudor inh | HP1b chromo inh | L3MBTL1 block | G9a inh
CCOC(=O)C1=C(C)OC(N)=C(C#N)C1c1cccs1 (stereo not given) | -16% | -30% | -4%[57.1 µM] | 31% | · | -47%
O=c1c(-c2cc(F)cc(F)c2)nc2cnc(N3CCNCC3)nc2n1Cc1cccs1 | · | 35µM* | · | · | · | 9%[12.7 µM]
Cc1ccccc1OCCCC(=O)Nc1ccc(N2CCOCC2)cc1 | 1% | -5% | -21% | 9% | -10% | 45µM*
CC(=O)c1sc(N/N=C2\CC3CCC2(C)C3(C)C)nc1C (stereo not given) | 21% | 28µM* | ? | 7% | 4% | ·
O=c1[nH]c(/C=C\c2ccc(O)c(Cl)c2)nc(O)c1[N+](=O)[O-] | -22% | -1% | -6% | 19% | · | 50µM*
Cc1ccccc1C(=O)NCC(=O)OCC(=O)NC(C)C1CC2CCC1C2 (stereo not given) | 5% | · | 1% | 25% | 3% | 20%[59 µM]
COc1ccccc1OCC(O)CN1CCN(CC(=O)Nc2c(C)cccc2C)CC1 (stereo not given) | 0% | 23% | 89µM*! | 19% | 8% | 3%[59 µM]
CC(=O)Nc1ccc(NC(=O)c2cc([N+](=O)[O-])cc([N+](=O)[O-])c2)cc1 | ? | -8% | -29% | 27% | 3% | 50µM*
C[C@H](NC(=O)c1nc[nH]c1C(=O)NC1CCNCC1)C(=O)OC(C)(C)C | 50µM* | · | -22% | 30% | 3% | ?
COc1ccc(C(CCN2CCCC2)c2c(OC)cc(OC)c3c(-c4ccccc4)cc(=O)oc23)cc1 (stereo not given) | -25% | -22% | ? | -10% | · | 20%[12.7 µM]
CCc1ccccc1NC(=O)COc1ccc2c(=O)c(Oc3cc(C)ccc3C)coc2c1 | 4% | 45µM* | -15% | 24% | -11% | -19%
COc1ccc(Oc2ncc3nc(-c4ccc(OC)cc4)c(=O)n(CCC#N)c3n2)cc1 | · | 20% | · | · | · | -3%[12.7 µM]
FC(F)(F)c1cccc(-c2noc(-c3cc(-c4ccccc4)c(C(F)(F)F)s3)n2)c1 | · | 0% | · | · | · | ·
CSc1ccc(-c2sc(Nc3ccccc3)n[n+]2-c2ccc(F)cc2)cc1 | ? | 13% | 56µM* | -7% | -4% | 50µM*
Cc1cc2cc3c(cc2nc1SCc1ccccn1)OCCO3 | -4% | 5% | 6% | 46% | -2% | 26%[59 µM]
CCOC(=O)N1CCN(Cc2ccccn2)CC1 | ? | 79µM* | 0.79µM* | 18% | · | 7.1µM*
COc1ccc(-n2c(C)cc(C(=O)CCl)c2C)cc1 | 45µM* | -8% | ? | 0% | · | 56µM*
Cc1ccc(C)c(NC(=S)/C(=C(\[O-])c2ccc(Cl)s2)[n+]2ccccc2)c1 | 35µM* | 50µM* | ? | -20% | ? | ?
O=S(=O)(c1ccccc1)c1nc(-c2ccco2)oc1NCc1ccccc1 | -37% | 3% | -33% | 13% | · | 35µM*
CCCC1=C/C(=C/c2ccc(-c3ccccc3OC)o2)C(=O)O1 | 40µM* | ? | ? | -28% | -18% | 28µM*
Cc1cccc(NC(=O)CN2C(=O)CCn3nc(-c4cccn4C)cc32)c1C | -24% | · | -30% | 6%[57 µM] | · | -31%[59 µM]
CC12CCC(C/C1=N\N=C1\NC(=O)/C(=C\c3cccc(Br)c3)S1)C2(C)C (stereo not given) | -28% | 2% | ? | -14% | -7% | 1.3µM*
Cc1ccc(S(=O)(=O)N2CCCC(C(=O)N3CCN(c4ccccc4)CC3)C2)cc1 (stereo not given) | -33% | 7% | -23% | 5% | · | -1%
O=C(O)c1ccc2c(c1)c1c3n2CCNC3CCC1 (stereo not given) | -18% | 6% | -12% | 3% | · | -1%[2.33 µM]
CN1CC(c2ccccn2)C2(SC(=S)N(Cc3ccccc3)C2=O)C12C(=O)Nc1ccccc12 (stereo not given) | 14µM* | -31% | 22µM* | ? | ? | ·
SMILES | BAZ2B inh | Sfp PPTase inh | JMJD2A Tudor inh | HP1b chromo inh | L3MBTL1 block | G9a inh
O=C(/C=C/c1ccc(O)cc1)c1ccc(O)cc1O | -36% | -10% | -12% | 19% | -6% | 10%[59 µM]
CCCCC1(CO)C(=O)N(c2ccccc2)N(c2ccccc2)C1=O | -8% | -3% | -23% | 11% | · | ·
Cc1ccc(S(=O)(=O)N2CCN(c3nc(-c4ccnnc4)nc4ccccc34)CC2)cc1 | · | · | 32µM* | 32% | · | ·
COc1ccc(N2C(=O)CSC2c2ccc([N+](=O)[O-])cc2)cc1 (stereo not given) | -16% | 5% | -15% | -1% | · | 11%
CC(C)(C)NC(=O)CSc1nc(-c2ccccc2)c(-c2ccccc2)[nH]1 | 4% | -2% | -19% | 32% | · | 16%[12.7 µM]
COc1ccccc1NC(=O)CSc1nc(-c2ccc(C(C)(C)C)cc2)c(C#N)c(=O)[nH]1 | 79µM* | · | -34% | 26% | · | -51%[59 µM]
CC(=O)Oc1ccccc1/C=C/c1ccc2ccccc2[n+]1C | ? | -19% | ? | -8% | -3% | ·
COc1cc(/C=N/NC(=O)C(C)Nc2n[nH]c(=O)[nH]c2=O)cc(OC)c1O (stereo not given) | -6% | -6% | -15% | -14% | 8% | 35µM*
COc1ccc(C(CCN2CCN(c3ccccc3)CC2)c2c(OC)cc(OC)c3c(-c4ccccc4)cc(=O)oc23)cc1 (stereo not given) | ? | 22% | ? | -9% | · | ?
COc1cc(NS(=O)(=O)c2cc3c(cc2C)n(C)c(=O)c(=O)n3C)cc(OC)c1 | -4% | · | -11% | 21% | · | 0%[59 µM]
COc1ccc(/C=C2/SC(=O)NC2=O)cc1 | -34% | 3% | -10% | 35% | 2% | 79µM*
Cc1ccc(CN(C)C(=O)c2cc(COc3ccc(F)cc3Cl)on2)o1 | 10% | 35µM* | ? | -11% | 18% | ·
Cc1cc(C)cc(OCC(=O)OCC(=O)N(CC(C)C)c2c(N)n(Cc3ccccc3)c(=O)[nH]c2=O)c1 | 13% | · | -20% | 7% | -5% | 50µM*
Cc1ccc(C)c(NC(=O)c2cnc3sc(N4CCOCC4)nn3c2=O)c1 | -8% | · | -8% | 8% | · | 26%[59 µM]
CCN(CC(=O)Nc1c(F)cccc1F)C(=O)c1ccc(N2C(=O)c3ccccc3C2=O)cc1 | 9% | · | -1% | 39% | 10% | -2%

High-throughput results: PubChem, National Center for Advancing Translational Sciences (NCATS)
